Results as given in PubChem BioAssay (EPA / NIEHS).
Active and inactive are the calls of the source. The calls were made as follows: active = hit-call score of the fitted dose curve at least 0.9, where 1 is the maximum; inactive = score below 0.9.

Legend:
[1] = APR_HepG2_NuclearSize_24hr: Apredica 24-hour HepG2 Assay for Nuclear Size (AID 2282907); details: high-content imaging, actives raise or lower the signal
Method in brief: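 Nuclear size from Hoechst 33342-stained, formaldehyde-fixed HepG2 nuclei imaged by high-content microscopy, after 24 h dosing at ten concentrations from 0.39 to 200 uM in 0.5% DMSO; gain or loss relative to DMSO baseline.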

[2] = APR_HepG2_CellLoss_24hr: Apredica 24-hour HepG2 Assay for Cell Loss (AID 2282908); details: high-content imaging;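 as to AC50: fit in both directions so a hit may be cell loss or gain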
Method in brief: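 Nuclei stained with Hoechst 33342 after formaldehyde fixation (3.7%) were imaged at 20x to count cells. Exposure lasted 24 hr, at ten concentrations from 0.39 to 200 uM in duplicate, with 0.5% v/v DMSO. Fit bidirectional, relative to DMSO.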

[3] = APR_HepG2_MicrotubuleCSK_24hr: Apredica 24-hour HepG2 Assay for Microtubule CSK Stabilty (AID 2282909); details: HepG2 microtubule cytoskeleton imaging, actives raise or lower the signal
Method in brief: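 Fixed HepG2 cells were stained for alpha-tubulin and imaged after 24 hr exposure to ten concentrations spanning 0.39–200 uM in 0.5% DMSO. Signal change was fitted in both directions relative to DMSO; taxol was the positive control.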

[4] = APR_HepG2_MitoticArrest_24hr: Apredica 24-hour HepG2 Assay for Mitotic Arrest (AID 2282910); details: high-content imaging, actives raise or lower the signal
Method in brief: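 HepG2, 24 hr dosing, 0.39–200 uM, 0.5% DMSO final. Formaldehyde-fixed, Triton-permeabilised, anti-phospho-histone H3 plus Hoechst. ArrayScan imaging at 20x; bidirectional fit vs DMSO baseline.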

[5] = APR_HepG2_MitoMembPot_24hr: Apredica 24-hour HepG2 Assay for Mitochondrial Membrane Potential (AID 2282911); details: imaging, actives raise or lower the signal
Method in brief: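 HepG2 human liver cells were exposed 24 hr to compounds at 0.39–200 uM (final DMSO 0.5% v/v) in duplicate. MitoTracker Red CMXRos (250 nM, 30 min) was loaded before formaldehyde fixation; fluorescence was imaged by ArrayScan HCS and fitted bidirectionally versus DMSO.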

[6] = APR_HepG2_p53Act_24hr: Apredica 24-hour HepG2 Assay for p53 Activation (AID 2282913); details: high-content imaging, actives raise or lower the signal;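 also: p53 protein immunofluorescence averaged per cell in HepG2 with Hoechst nuclei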
Method in brief: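 HepG2 cells exposed 24 hr to compounds at 0.39–200 uM (10 concentrations, duplicate), final DMSO 0.5% v/v. After formaldehyde fixation and Triton permeabilization, p53 was immunolabeled (sheep anti-p53, Cy5 secondary) with Hoechst 33342 nuclear counterstain, then imaged by high-content fluorescence microscopy.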

[7] = APR_HepG2_CellCycleArrest_72hr: Apredica 72-hour HepG2 Assay for Cell Cycle Arrest (AID 2282914); details: high-content imaging, actives raise or lower the signal
Method in brief: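 HepG2 cells were exposed to compounds at 0.39–200 uM (0.5% v/v DMSO final, duplicates) for 72 hr, fixed in 3.7% formaldehyde, permeabilized and stained with Hoechst 33342. Nuclear DNA content was quantified by high-content imaging; gain or loss of signal was fitted bidirectionally against DMSO.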

[8] = APR_HepG2_CellLoss_72hr: Apredica 72-hour HepG2 Assay for Cell Loss (AID 2282915); details: high-content imaging
Method in brief: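 HepG2 cells exposed 72 h to compound at 0.39–200 uM (10 concentrations, duplicate) in 0.5% DMSO. Fixed with 3.7% formaldehyde and Hoechst 33342-stained. Imaged at 20x; nuclear count gives cell number, fitted bidirectionally versus DMSO.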

[9] = APR_HepG2_P-H2AX_72hr: Apredica 72-hour HepG2 Assay for H2AX Phosphorylation (AID 2282916); details: imaging, actives raise or lower the signal;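 also: phospho-histone H2A.x immunostain intensity per cell marking DNA damage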
Method in brief: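 Phospho-histone H2A.x immunofluorescence, multiplexed with Hoechst and c-Jun, quantified by high-content imaging. Compounds applied to HepG2 for 72 h across ten concentrations (0.39–200 uM, 0.5% DMSO), in duplicate; DMSO baseline.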

[10] = APR_HepG2_MitoMembPot_72hr: Apredica 72-hour HepG2 Assay for Mitochondrial Membrane Potential (AID 2282917); details: imaging, actives raise or lower the signal
Method in brief: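 HepG2 cells dosed 72 hr with compound at 0.39–200 uM in duplicate, 0.5% v/v DMSO final. Mitochondria stained with 250 nM MitoTracker Red CMXRos for 30 min before formaldehyde fixation, imaged by high-content fluorescence; bidirectional fit versus DMSO.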

[11] = APR_HepG2_MitoticArrest_72hr: Apredica 72-hour HepG2 Assay for Mitotic Arrest (AID 2282918); details: high-content imaging, actives raise or lower the signal
Method in brief: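 HepG2 cells were exposed for 72 hr to compound at 0.39–200 uM (10 concentrations, duplicate) in 0.5% v/v DMSO, fixed in 3.7% formaldehyde, immunostained for phospho-histone H3 with Hoechst 33342 and imaged by high-content fluorescence; bidirectional fits versus DMSO.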

[12] = APR_HepG2_MicrotubuleCSK_72hr: Apredica 72-hour HepG2 Assay for Microtubule CSK Stabilty (AID 2282919); details: HepG2 microtubule cytoskeleton, high-content imaging, actives raise or lower the signal
Method in brief: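 HepG2, 72 hr cmpd exposure, 0.39–200 uM (10 pts, duplicate), 0.5% DMSO. 3.7% formaldehyde fix, 0.5% Triton perm, anti-alpha-tubulin/Cy5 plus Hoechst. HCS fluorescence intensity; bidirectional fit vs DMSO baseline; taxol as positive control.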

[13] = APR_HepG2_P-H2AX_24hr: Apredica 24-hour HepG2 Assay for H2AX Phosphorylation (AID 2282920); details: high-content imaging, actives raise or lower the signal
Method in brief: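 HepG2 human liver cells were exposed for 24 hr to compounds at 0.39–200 uM in duplicate, with 0.5% v/v DMSO final. Fixed cells were immunostained for phospho-histone H2A.x plus Hoechst 33342, imaged by HCS fluorescence, and fitted bidirectionally against DMSO.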

[14] = APR_HepG2_StressKinase_72hr: Apredica 72-hour HepG2 Assay for Stress Kinase (AID 2282921); details: HepG2 stress kinase (phospho-c-Jun) imaging, actives raise or lower the signal
Method in brief: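 Stress kinase signal is phospho-c-Jun immunofluorescence (1:500 primary, Cy3 secondary) in fixed, permeabilized human HepG2 cells imaged at 20x. Exposure lasted 72 hr over ten concentrations from 0.39 to 200 uM, 0.5% DMSO, in duplicate. Bidirectional fit versus DMSO.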

[15] = APR_HepG2_StressKinase_24hr: Apredica 24-hour HepG2 Assay for Stress Kinase (AID 2282922); details: HepG2 stress kinase (phospho-c-Jun) imaging, actives raise or lower the signal
Method in brief: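 Read-out: phospho-c-Jun immunofluorescence (Cy3 secondary) quantified by high-content imaging at 20x, nuclei defined by Hoechst 33342. Human HepG2 liver cells dosed 24 hr, 0.39–200 uM, DMSO 0.5% v/v; gain or loss of signal fitted relative to DMSO.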

[16] = APR_HepG2_p53Act_72hr: Apredica 72-hour HepG2 Assay for p53 Activation (AID 2282923); details: high-content imaging, actives raise or lower the signal;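 also: average cellular p53 protein immunofluorescence intensity in HepG2 cells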
Method in brief: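 After 72 h with compound (ten points, 0.39 to 200 uM, final DMSO 0.5% v/v), fixed HepG2 cells were labelled with sheep anti-p53 and Hoechst 33342 and imaged; gain or loss versus DMSO scored.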

[17] = APR_HepG2_MitoMass_72hr: Apredica 72-hour HepG2 Assay for Mitochondrial Mass (AID 2282924); details: high-content imaging, actives raise or lower the signal;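 also: MitoTracker Red CMXRos stain intensity per cell imaged as mitochondrial mass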
Method in brief: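 Read-out: MitoTracker Red fluorescence intensity from automated imaging (20x, six fields per well) in human HepG2 liver cells. Dosing ran 72 hr, 0.39–200 uM, 0.5% DMSO; bidirectional curve fitting versus DMSO baseline.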

[18] = APR_HepG2_NuclearSize_72hr: Apredica 72-hour HepG2 Assay for Nuclear Size (AID 2282925); details: high-content imaging, actives raise or lower the signal
Method in brief: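 Read-out: nuclear diameter from Hoechst 33342 images (ArrayScan, 20x, six fields/well), via cell-cycle image analysis. HepG2 were dosed 0.39–200 uM for 72 hr in 0.5% DMSO. Bidirectional fit relative to DMSO.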

[19] = ATG_CRE_CIS: Attagene CIS-FACTORIAL HepG2 Assay for human cAMP Responsive Element (CRE) binding protein 3 (AID 2282926); details: HepG2 CRE cis-reporter, Attagene multiplexed mRNA; actives raise or lower the signal
Method in brief: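 Capillary electrophoresis of 6-FAM-labelled, HpaI-digested PCR products quantified reporter transcripts. These came from HepG2 transiently transfected with cis-element reporters and exposed to test chemicals for 24 hours, with DMSO defining baseline activity.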

[20] = APR_HepG2_MitoMass_24hr: Apredica 24-hour HepG2 Assay for Mitochondrial Mass (AID 2282912); details: high-content imaging, actives raise or lower the signal
Method in brief: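 Endpoint is MitoTracker Red CMXRos (250 nM, 30 min, pre-fixation) intensity from 20x high-content imaging, nuclei located by Hoechst. Human HepG2 cells received ten concentrations from 0.39 to 200 uM in 0.5% DMSO for 24 hr, duplicate wells. Bidirectional fit relative to DMSO.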

Measured: AC50

CCOC(=O)c1ccc(O)cc1
not listed: [20]
inactive: all other assays above

COCCO
not listed: [20]
inactive: all other assays above

CCN(CC)C(=O)c1cccc(C)c1
not listed: [6] | [8] | [16]
inactive: all other assays above

CCSC(=O)N(CC(C)C)CC(C)C
not listed: [9] | [20]
inactive: all other assays above

CCCCOCCOCCOCc1cc2c(cc1CCC)OCO2
active: [3] 70 µM | [7] 45 µM | [12] 78.1 µM
not listed: [6] | [8] | [16] | [20]
inactive: all other assays above

CCCOC(=O)c1ccc(C(=O)OCCC)nc1
not listed: [8] | [9] | [20]
inactive: all other assays above

CCC(C)OC(=O)N1CCCCC1CCO (configuration not stated)
not listed: [8] | [9] | [20]
inactive: all other assays above

COC(=O)c1ccccc1C(=O)O
not listed: [8] | [9] | [20]
inactive: all other assays above

CCOC(=O)COc1cc(-n2ncc(C(F)(F)F)c(C)c2=O)c(F)cc1Cl
not listed: [8] | [20]
inactive: all other assays above

Oc1ccc(C(c2ccc(O)cc2)C(Cl)(Cl)Cl)cc1
active: [2] 135 µM | [11] 85.6 µM
not listed: [8] | [9] | [20]
inactive: all other assays above

O=C(c1ccccc1)C1CCCCC1
not listed: [8] | [9] | [20]
inactive: all other assays above

N[C@@H](Cc1cc(I)c(Oc2ccc(O)c(I)c2)c(I)c1)C(=O)O
not listed: [8] | [20]
inactive: all other assays above

S=C([S-])NCCNC(=S)[S-].[Mn+2]
active: [7] 82.9 µM | [12] 103 µM | [17] 166 µM
not listed: [6] | [8] | [9] | [16] | [20]
inactive: all other assays above

CCCCCCC(C)OC(=O)COc1nc(F)c(Cl)c(N)c1Cl (configuration not stated)
active: [3] 116 µM | [12] 106 µM
not listed: [8] | [9] | [20]
inactive: all other assays above
